Where “and” joins values, the source holds several entries; their conditions need not be identical. Equal values may be shown once. The whole screen tested about 5,500 compounds, of which about 2,000 (36%) were called active. About 18% were inconclusive and are not listed. Rule as the data show it: active = normalized growth mostly below about 0.91 (no sharp cut-off); inconclusive = no clear call, values can overlap the other calls; inactive = mostly above about 0.92. The list shows a part of the results.
Assay: chemical genetic growth profiling, strain panel (AID 1159580);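 also: tested at 20 µM; growth read once vehicle control cultures reached saturation at 30 °C; 1 = growth at the plate median or of vehicle wells; lower values mean less growth of the strain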
Conditions: S. cerevisiae deletion strains, growth OD

Measured: normalized growth

CN(C)CCC(c1ccccc1)c1ccccn1 (centres undefined)
inactive: locus YAL013W, strain DEP1, hits give low values 0.99 | locus YAL021C, strain ccr4, hits give low values 1.02 | locus YAL026C, strain drs2, hits give low values 1.02 | locus YAL030W, strain snc1, hits give low values 1 | locus YAL040C, strain CLN3, hits give low values 1.01 | locus YBL061C, strain skt5, hits give low values 1.01 | locus YBR009C, strain hhf1, hits give low values 1.01 | locus YBR021W, strain FUR4, hits give low values 1.01 | locus YBR023C, strain chs3, hits give low values 1.01 | locus YBR171W, strain sec66, hits give low values 1.03 | locus YBR229C, strain ROT2, hits give low values 1 | locus YBR231C, strain swc5, hits give low values 1.01 | locus YBR279W, strain paf1, hits give low values 1.01 | locus YCL011C, strain gbp2, hits give low values 1.01 | locus YCL016C, strain dcc1, hits give low values 1.02 | locus YCL029C, strain bik1, hits give low values 1 | locus YCL061C, strain MRC1 (second series), hits give low values 1.01 | locus YCL061C, strain MRC1, hits give low values 1.01 | locus YCL069W, strain vba3, hits give low values 1.01 | locus YCR088W, strain abp1, hits give low values 1 | locus YDL005C, strain med2, hits give low values 1.02 | locus YDL035C, strain GPR1, hits give low values 1.01 | locus YDL040C, strain nat1, hits give low values 1.01 | locus YDL074C, strain BRE1, hits give low values 0.991 | locus YDL101C, strain DUN1, hits give low values 1.01 | locus YDL134C, strain PPH21, hits give low values 1.01 | locus YDL185W, strain tfp1, hits give low values 1 | locus YDL192W, strain arf1, hits give low values 1.01 | locus YDR001C, strain nth1, hits give low values 1.01 | locus YDR069C, strain doa4, hits give low values 0.994 | locus YDR101C, strain arx1, hits give low values 1 | locus YDR137W, strain rgp1, hits give low values 1.03 | locus YDR150W, strain NUM1, hits give low values 1.01 | locus YDR159W, strain sac3, hits give low values 1.02 | locus YDR162C, strain NBP2, hits give low values 1.01 | locus YDR195W, strain ref2 0.981 | locus YDR297W, strain sur2, hits give low values 1 | locus YDR318W, strain mcm21, hits give low values 1.01 | locus YDR334W, strain swr1, hits give low values 1.01 | locus YDR335W, strain msn5, hits give low values 1.01 | locus YDR363W, strain ESC2, hits give low values 1.05 | locus YDR388W, hits give low values 1 | locus YDR392W, strain spt3, hits give low values 0.973 | locus YDR502C, strain sam2, hits give low values 0.994 | locus YEL003W, strain gim4, hits give low values 0.993 | locus YEL037C, strain rad23, hits give low values 1.02 | locus YEL061C, strain CIN8 (second series), hits give low values 1.01 | locus YEL061C, strain CIN8, hits give low values 1 | locus YER002W, strain NOP16, hits give low values 1.01 | locus YER015W, strain faa2, hits give low values 1.01 | locus YER016W, strain bim1, hits give low values 1.01 | locus YER110C, hits give low values 1 | locus YER111C, strain swi4, hits give low values 1.03 | locus YER155C, strain BEM2 (second series), hits give low values 1.02 | locus YER155C, strain BEM2, hits give low values 1 | locus YER167W, strain BCK2, hits give low values 1.01 | locus YFR010W, strain ubp6, hits give low values 1.01 | locus YGL078C, strain dbp3, hits give low values 0.991 | locus YGL086W, strain mad1, hits give low values 0.997 | locus YGL167C, strain pmr1, hits give low values 1.02 | locus YGL173C, strain kem1, hits give low values 1.01 | locus YGL227W, strain vid30, hits give low values 1.02 | locus YGL240W, strain doc1, hits give low values 0.999 | locus YGL248W, strain PDE1, hits give low values 1 | locus YGL253W, strain hxk2, hits give low values 1.02 | locus YGR135W, strain pre9, hits give low values 1.01 | locus YGR229C, strain SMI1, hits give low values 0.992 | locus YGR252W, strain gcn5, hits give low values 0.948 | locus YHR013C, strain ard1, hits give low values 1.03 | locus YHR027C, strain rpn1, hits give low values 1.03 | locus YHR030C, strain SLT2, hits give low values 1.01 and 0.972 | locus YHR079C, strain IRE1 (second series), hits give low values 1.01 | locus YHR079C, strain IRE1, hits give low values 0.975 | locus YHR094C, strain hxt1, hits give low values 1 | locus YHR129C, strain ARP1, hits give low values 0.998 | locus YHR142W, strain chs7, hits give low values 1.01 | locus YHR200W, strain rpn10, hits give low values 0.998 | locus YIL066C, strain RNR3, hits give low values 1.01 | locus YIL073C, strain SPO22, hits give low values 1.04 | locus YIL125W, strain kgd1, hits give low values 1.01 | locus YIR030C, strain dcg1, hits give low values 1.01 | locus YJL092W, strain hpr5, hits give low values 1.01 | locus YJL095W, strain BCK1 (second series), hits give low values 1.01 | locus YJL095W, strain BCK1, hits give low values 0.99 and 0.976 | locus YJL115W, strain asf1, hits give low values 1.01 | locus YJL129C, strain trk1, hits give low values 1.01 | locus YJL134W, strain LCB3, hits give low values 1.01 | locus YJL154C, strain vps35, hits give low values 1.01 | locus YJL164C, strain tpk1, hits give low values 1.01 | locus YJL166W, strain qcr8, hits give low values 1 | locus YJL168C, strain set2, hits give low values 1.01 | locus YJL187C, strain SWE1 (second series), hits give low values 1.01 | locus YJL187C, strain SWE1, hits give low values 1 | locus YJR043C, strain POL32, hits give low values 0.997

Reference: PubChem BioAssay AID1159580 (chemical genetic matrix, 2015)
